Source: PubChem BioAssay AID2596 (National Center for Advancing Translational Sciences (NCATS), 2010)
Results filed as inconclusive are left out. Where a call stands in place of a potency, no number is given. Activity calls are given as the source filed them. Calls follow the shape of the dose curve; as a rule, active = well fitted inhibition curve with a large enough effect; inconclusive = small, poorly fitted or top-dose-only effect, or effect the other way; inactive = flat fitted curve, though single readings scatter.

target: Lysosomal acid glucosylceramidase (Homo sapiens) (UniProt P04062); assay: qHTS Assay for Inhibitors and Activators of N370S glucocerebrosidase as a Potential Chaperone Treatment of Gaucher Disease: Purified N370S Glucocerebrosidase Cleavage of Glucosylceramide; settings: purified N370S GCase; series mostly up to 77.6 µM
Sequence (P04062 whole entry N409S): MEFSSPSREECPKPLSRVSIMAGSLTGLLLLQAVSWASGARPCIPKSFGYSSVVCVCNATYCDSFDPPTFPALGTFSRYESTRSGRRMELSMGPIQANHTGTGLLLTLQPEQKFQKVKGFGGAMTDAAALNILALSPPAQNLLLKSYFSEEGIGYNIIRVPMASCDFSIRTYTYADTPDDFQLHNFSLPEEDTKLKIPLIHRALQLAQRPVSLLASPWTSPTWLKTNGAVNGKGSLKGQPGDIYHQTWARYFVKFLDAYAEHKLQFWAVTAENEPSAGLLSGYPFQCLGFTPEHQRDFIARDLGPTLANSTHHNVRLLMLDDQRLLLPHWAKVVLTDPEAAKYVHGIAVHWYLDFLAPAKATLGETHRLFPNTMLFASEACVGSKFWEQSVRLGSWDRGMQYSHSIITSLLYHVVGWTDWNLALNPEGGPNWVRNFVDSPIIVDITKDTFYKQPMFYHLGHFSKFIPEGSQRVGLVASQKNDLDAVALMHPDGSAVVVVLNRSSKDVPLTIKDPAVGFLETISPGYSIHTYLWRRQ
Text: NIH Chemical Genomics Center [NCGC]
NIH Molecular Libraries Probe Production Centers Network [MLPCN]
Assay Submitter (PI): Wei Zheng
Glucocerebrosidase (GC) catalyzes the hydrolysis of beta-glucocerebroside to glucose and ceramide in lysosomes. Mutations in the glucocerebrosidase gene result in Gaucher disease, an autosomal recessive lysosomal storage disorder. Many of the mutations encountered in patients with Gaucher disease are missense alterations that may cause misfolding, decreased stability and/or mistrafficking of this lysosomal protein. […] These inhibitors include iminosugar analogs and three non-iminosugar inhibitors identified from a previous HTS of 62,000 compounds with the wild type recombinant enzyme. However, the enhancement of enzyme activity by the chaperone action of an enzyme inhibitor must be balanced against the direct inhibition of the enzyme. An enzyme activator could also function as a chaperone by binding to the enzyme and helping to correct its misfolding and mistrafficking. While activators for GC have not yet been identified, they may have better therapeutic potential than inhibitors. Therefore the discovery and development of chemical activators may provide a new strategy for the chaperone therapy.
We have optimized a new assay using N370S mutant GC derived from the spleen of a Gaucher patient. […] In addition, the MLPCN compound library has expanded, which increases the chance of finding new and better probes.
This assay characterizes compound activity using purified, mutant enzyme cleavage of the native substrate for the enzyme instead of mutant enzyme from tissue homogenate. Compound activity differences may be due to the absence of endogenous cofactors found in tissue homogenate as well as inherent differences in enzyme stability and catalytic activity using the difference substrates.
NCGC Assay Protocol Summary:
This is an enzyme assay using glucosylceramide from soy (Avanti Polar Lipids Catalog #: 131304P) as the substrate and recombinant human glucocerebrosidase as the enzyme preparation. Upon hydrolysis of the substrate, the glucose product can be detected using the Amplex Red Glucose Oxidase Assay Kit (Invitrogen catalog #: A22189). The product of this reaction can be read with a fluorescence plate reader with an excitation at 573 nm and an emission at 610 nm. Data were normalized to the controls for basal activity (without enzyme) and 100% activity (with enzyme). The AC50 values were determined from concentration-response data modeled with the standard Hill equation.
Assay buffer for enzyme reaction: 50 mM citric acid (titrated with potassium phosphate to pH 5.9), 0.01% Tween-20 (pH 5.9 is an optimal condition for this enzyme assay)
Assay buffer for Amplex Red reaction: Tris-HCl, pH 7.5
1536-well assay protocol for the glucocerebrosidase assay:
(1) Add 2 ul/well glucocerebrosidase enzyme solution (5 nM final)
(2) Add 23 nL compounds in DMSO solution. The final titration was 0.7 nM to 77 uM.
(3) Add 1 ul of glucosylceramide solution (50 uM final)
(4) Incubate at 37C for 40 min
(5) Add 2 ul tris-HCl buffer with Amplex Red reagents
(6) Incubate 45 min at room temperature.
(7) Detect the assay plate in a ViewLux plate reader (PerkinElmer) with Ex=573 nm and Em=610nm.
Keywords: Glucocerebrosidase, beta-glucosidase, Gaucher Disease, pharmacological chaperone, chaperone therapy, high throughput screening, glucocerebrosidase inhibitor, MLSMR, MLSCN, NIH Roadmap, qHTS and NCGC

| SMILES | Potency |
| --- | --- |
| COc1cc(OC)c2c(N)c(C#N)c(C(F)(F)C(F)(F)F)nc2c1 | inactive |
| Cc1cc(C)n2ncc(C(=O)Nc3cccc(O)c3)c2n1 | inactive |
| Cc1ccccc1-c1nccc(NCc2cccs2)n1 | inactive |
| O=S(=O)(c1ccc(F)cc1)N1CCN(c2nc(-c3ccc(F)cc3)nc3cc(Cl)ccc23)CC1 | inactive |
| NS(=O)(=O)c1ccc(S(=O)(=O)N2CCN(c3nc(-c4cccs4)nc4ccccc34)CC2)cc1 | inactive |
| O=S(=O)(c1ccc2c(c1)OCCO2)N1CCN(c2nc(-c3ccccc3)nc3ccccc23)CC1 | inactive |
| CC(=O)Nc1ccc(NC(=O)COc2ccccc2C(=O)Nc2cccc(Cl)c2Cl)cc1 | inactive |
| O=S(=O)(c1ccc(Cl)cc1)N1CCN(c2nc(-c3ccc(Cl)cc3)nc3ccccc23)CC1 | inactive |
| O=S(=O)(c1ccc(Cl)cc1)N1CCN(c2nc(Nc3cc(Cl)ccc3O)nc3ccccc23)CC1 | 14.1 µM (active) |
| CSc1ccc(NC(=O)Nc2cc(C)ccn2)cc1 | inactive |
| CCCNC(=O)COC(=O)c1ccccc1OCC(=O)Nc1ccc(Br)cc1 | inactive |
| S=C(NCCCc1cnc[nH]1)NCCCN(Cc1ccc(Cl)c(Cl)c1)c1ccc(Br)cn1 | 44.7 µM (active) |
| COc1ccc(S(=O)(=O)N2CCN(c3nc(-c4cccs4)nc4ccccc34)CC2)cc1 | inactive |
| O=C(CSc1nccc(-c2cccs2)n1)Nc1cccc(Cl)c1 | inactive |
| COc1ccccc1C(=O)COC(=O)c1ccccc1OCC(=O)Nc1ccc(SC(F)F)cc1 | inactive |
| O=S(=O)(c1ccc(F)cc1)N1CCN(c2nc(-c3ccccc3)nc3cc(Cl)ccc23)CC1 | inactive |
| CC(C)(C)c1ccc(S(=O)(=O)N2CCN(c3nc(-c4cccs4)nc4ccccc34)CC2)cc1 | inactive |
| Cc1cc(C)cc(N(CC(=O)NC2CCCCCC2)S(=O)(=O)c2c(C)[nH]c(=O)[nH]c2=O)c1 | 14.1 µM (active) |
| N#Cc1ccc(S(=O)(=O)N2CCN(c3nc(-c4cccs4)nc4ccccc34)CC2)cc1 | inactive |
| COc1ccc(-c2nc(N3CCN(S(=O)(=O)c4ccc(C)cc4)CC3)c3ccccc3n2)cc1 | inactive |

| SMILES | Potency |
| --- | --- |
| O=S(=O)(c1ccccc1C(F)(F)F)N1CCN(c2nc(-c3cccs3)nc3ccccc23)CC1 | inactive |
| CC1(C)CC(=O)C2=C(C1)c1c(ccc3ccccc13)NC2c1ccc(Br)o1 (stereo not given) | inactive |
| O=S(=O)(c1cccc(C(F)(F)F)c1)N1CCN(c2nc(-c3cccs3)nc3cc(Cl)ccc23)CC1 | inactive |
| Cc1cc(C)n2ncc(C(=O)Nc3ccc(Cl)c(Cl)c3)c2n1 | inactive |
| O=C(c1ccc2c(c1)OCCO2)N1CCN(c2nc(-c3cccs3)nc3ccccc23)CC1 | inactive |
| COc1ccc(-c2nc(N3CCN(S(=O)(=O)c4ccc(F)cc4)CC3)c3ccccc3n2)cc1 | inactive |
| CC(C)(C)C(=O)OCCNc1nc(-c2ccccc2)nc2ccccc12 | 39.8 µM (active) |
| CCc1ccc(NC(=O)c2cnn3c(C(F)F)cc(C)nc23)cc1 | inactive |
| c1csc(-c2nc(NCC3CCCO3)c3ccccc3n2)c1 (stereo not given) | inactive |
| O=S(=O)(c1ccc(Cl)cc1)N1CCN(c2nc(-c3cccs3)nc3ccccc23)CC1 | inactive |
| Cc1ccc(NC(=O)COc2ccccc2C(=O)Nc2ccccc2)cc1Cl | inactive |
| O=C(COc1ccccc1C(=O)c1cnn(-c2ccccc2)c1)Nc1ccccc1 | inactive |
| c1ccc2c(NCC3CCCO3)nc(N3CCOCC3)nc2c1 (stereo not given) | inactive |
| O=S(=O)(c1ccccc1Cl)N1CCN(c2nc(-c3cccs3)nc3ccccc23)CC1 | inactive |
| COc1ccc(N(CC(=O)NC2CCCCC2)S(=O)(=O)c2c(C)[nH]c(=O)[nH]c2=O)cc1 | inactive |
| Cc1ccccc1S(=O)(=O)N1CCN(c2nc(-c3cccs3)nc3ccccc23)CC1 | inactive |
| COc1ccccc1OCC(=O)Nc1oc(-c2ccccc2)c(-c2ccccc2)c1C#N | inactive |
| Nc1nc(-c2ccccc2)c(N=Nc2ccc(Cl)cc2)s1 | inactive |
| O=S(=O)(c1cccc2ccccc12)N1CCN(c2nc(-c3cccs3)nc3ccccc23)CC1 | inactive |
| O=S(=O)(Cc1ccccc1)N1CCN(c2nc(-c3cccs3)nc3ccccc23)CC1 | inactive |
